The results in this text go back to PubChem BioAssay (NCI).

Test systems include SK-MEL-2 melanoma; EKVX NSCLC; SN12C renal; UO-31 renal; TK-10 renal; ACHN renal; CAKI-1 renal; A498 renal; CCRF-CEM leukemia; MOLT-4 leukemia; SR leukemia; RPMI-8226 leukemia; OVCAR-8 ovarian; OVCAR-5 ovarian; OVCAR-4 ovarian; SK-OV-3 ovarian; IGROV1 ovarian; OVCAR-3 ovarian; HS 578T breast; NCI/ADR-RES ovarian.
Test in all cases: NCI-60 one-dose screen, 48 h (100 = growth as untreated, 0 = no growth, -100 = all killed)
Common to all, as to settings: 10 µM unless noted

About 83,000 compounds went through this panel and 20% of them were active in at least one assay; those are over-represented in the sample as a whole.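 Percent growth is the endpoint: 0 to 100 indicates growth inhibition (40 means 60% inhibition), 0 means no net growth, and negative values indicate cell death.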 Values without a mark were called inactive. Activity calls are given as the source filed them. How the source made its calls: active means growth percent below 10; inactive means the rest.

For the molecule `COc1ccc(-n2nc(C)c3c(Oc4ccc(NC(=O)Nc5c(Cl)cccc5Cl)cc4)ncnc32)cc1`, the growth in the assay with SK-MEL-2 melanoma was 106%; in the assay with EKVX NSCLC it was 95.8%; in the assay on SN12C renal, 101%; in the assay on UO-31 renal, 86.5%; in the assay with TK-10 renal it was 110%; in the assay on ACHN renal, 106%. The growth was 95.3% in the assay on CAKI-1 renal; 99.1% with A498 renal; 95.5% in the assay on CCRF-CEM leukemia; 106% in the assay with MOLT-4 leukemia; 111% in the assay with SR leukemia; 102% with RPMI-8226 leukemia. In addition, the growth was 97.4% in the assay on OVCAR-8 ovarian; 112% with OVCAR-5 ovarian; 99.9% with OVCAR-4 ovarian; 89% in the assay on SK-OV-3 ovarian; 101% with IGROV1 ovarian; 112% in the assay with OVCAR-3 ovarian. In addition, the results for the growth in the assay with HS 578T breast and in the assay with NCI/ADR-RES ovarian were 92% and 102%, respectively.
Consider `O=C(Cc1ccccc1Nc1c(Cl)cccc1Cl)NN1C(=O)/C(=C/c2ccc(Br)cc2)SC1=S`, for which the growth in the assay on SK-MEL-2 melanoma is 99.9%; in the assay with EKVX NSCLC, 98.5%; in the assay on SN12C renal it was 100%; in the assay with UO-31 renal, 90.9%; in the assay on TK-10 renal, 107%; in the assay on ACHN renal, 104%. Moreover, the growth in the assay with CAKI-1 renal was 100%; in the assay on A498 renal it was 107%; in the assay on CCRF-CEM leukemia, 107%; in the assay with MOLT-4 leukemia, 107%; with SR leukemia, 132%; with RPMI-8226 leukemia, 106%. The growth was 100% with OVCAR-8 ovarian; 100% in the assay on OVCAR-5 ovarian; 114% in the assay on OVCAR-4 ovarian; 100% with SK-OV-3 ovarian; 97.7% with IGROV1 ovarian; 109% with OVCAR-3 ovarian. The growth is 96.4% with HS 578T breast and 105% with NCI/ADR-RES ovarian.
On to `Cn1cc(-c2nonc2-c2c[nH]c3ccccc23)c2cccnc21`, for which the growth is 8.48% (active) in the assay with SK-MEL-2 melanoma; 49.7% in the assay on EKVX NSCLC; 39.6% with SN12C renal; 55.7% in the assay on UO-31 renal; 75.3% with TK-10 renal; 60.9% in the assay with ACHN renal. Also, the growth with CAKI-1 renal was 39.3%; in the assay with A498 renal, 17.1%; with CCRF-CEM leukemia, 20.2%; in the assay on MOLT-4 leukemia, 16.5%; with SR leukemia it was 23.5%; in the assay with RPMI-8226 leukemia, 40.8%. In addition, the growth in the assay on OVCAR-8 ovarian is 47.8%; in the assay on OVCAR-5 ovarian, 72.3%; in the assay with OVCAR-4 ovarian it was 74.5%; in the assay on SK-OV-3 ovarian it was 41.7%; with IGROV1 ovarian, 39.4%; with OVCAR-3 ovarian it was 15.2%. Besides, the growth in the assay on HS 578T breast is 36.1%; in the assay on NCI/ADR-RES ovarian it was 13%.
With `Cn1c(=O)[nH]c(=O)c2nc(CCC(=O)NCCC(=O)O)c(=O)[nH]c21`, the growth was 106% in the assay with SK-MEL-2 melanoma; 106% in the assay with EKVX NSCLC; 99.5% with SN12C renal; 86.6% in the assay with UO-31 renal; 106% with TK-10 renal; 101% with ACHN renal. Further, the growth was 93.5% in the assay on CAKI-1 renal; 114% with A498 renal; 109% in the assay with CCRF-CEM leukemia; 106% in the assay with MOLT-4 leukemia; 113% in the assay with SR leukemia; 111% in the assay with RPMI-8226 leukemia. Also, the growth was 101% in the assay with OVCAR-8 ovarian; 106% with OVCAR-5 ovarian; 106% in the assay with OVCAR-4 ovarian; 101% in the assay with SK-OV-3 ovarian; 98.6% in the assay with IGROV1 ovarian; 113% in the assay with OVCAR-3 ovarian. The growth in the assay on HS 578T breast is 89.8%; in the assay with NCI/ADR-RES ovarian, 105%.
For `O=c1c(F)cn(Cc2ccccc2CCl)c(=O)n1Cc1ccccc1CCl`, the growth in the assay with SK-MEL-2 melanoma was 4.2% (active); in the assay with EKVX NSCLC, -4.31% (active); in the assay on SN12C renal, -26.5% (active); in the assay with UO-31 renal it was -80.4% (active); in the assay with TK-10 renal, -30.8% (active); with ACHN renal, -81.8% (active). Moreover, the growth is -84.5% (active) in the assay on CAKI-1 renal; 76.3% in the assay with A498 renal; -42.9% (active) in the assay on CCRF-CEM leukemia; -40.3% (active) in the assay on MOLT-4 leukemia; -57.5% (active) in the assay on SR leukemia; -48.6% (active) in the assay with RPMI-8226 leukemia. In addition, the growth is -20.3% (active) in the assay on OVCAR-8 ovarian; -76.8% (active) in the assay on OVCAR-5 ovarian; -15.3% (active) in the assay on OVCAR-4 ovarian; 10.3% in the assay with SK-OV-3 ovarian; -37.3% (active) in the assay with IGROV1 ovarian; -44.6% (active) in the assay with OVCAR-3 ovarian. Besides, the values for the growth in the assay on HS 578T breast and in the assay on NCI/ADR-RES ovarian were -3.05% (active) and -9.91% (active), respectively.
Consider `Cc1ccccc1COc1ccc(-c2ccnn2-c2ccc(Cl)cc2)cc1`, for which the growth in the assay with SK-MEL-2 melanoma was 39.2%; with EKVX NSCLC it was 77%; in the assay on SN12C renal, 67.6%; in the assay with UO-31 renal it was 74.4%; in the assay on TK-10 renal it was 83.8%; with ACHN renal, 77.6%. The growth with CAKI-1 renal was 59.7%; in the assay on A498 renal, 57.5%; in the assay on CCRF-CEM leukemia it was 42.4%; with MOLT-4 leukemia it was 26.3%; in the assay on SR leukemia, 33.8%; in the assay with RPMI-8226 leukemia it was 77.6%. Also, the growth with OVCAR-8 ovarian is 75.3%; in the assay with OVCAR-5 ovarian, 91.7%; in the assay on OVCAR-4 ovarian, 85.7%; with SK-OV-3 ovarian it was 63.7%; in the assay with IGROV1 ovarian it was 57.5%; with OVCAR-3 ovarian, 26.6%. For the same molecule, the results for the growth with HS 578T breast and with NCI/ADR-RES ovarian were 60.9% and 38%, respectively.
`COc1ccc(-c2nc3cc(C(=O)Nc4cc(OC)c(OC)c(OC)c4)ccc3n2C2CCCCC2)cc1`: the growth was 95.6% in the assay with SK-MEL-2 melanoma; 91.8% with EKVX NSCLC; 91.7% with SN12C renal; 78.7% with UO-31 renal; 111% with TK-10 renal; 93.2% in the assay on ACHN renal. The growth is 97.4% in the assay on CAKI-1 renal; 113% with A498 renal; 94.3% in the assay with CCRF-CEM leukemia; 83.1% in the assay on MOLT-4 leukemia; 57.5% in the assay with SR leukemia; 91.7% in the assay with RPMI-8226 leukemia. In addition, the growth in the assay on OVCAR-8 ovarian was 96.6%; in the assay with OVCAR-5 ovarian it was 98.1%; in the assay on OVCAR-4 ovarian it was 109%; in the assay with SK-OV-3 ovarian, 104%; in the assay with IGROV1 ovarian, 96.5%; in the assay with OVCAR-3 ovarian it was 101%. For the same molecule, the growth is 81.9% with HS 578T breast and 98.3% with NCI/ADR-RES ovarian.
For `N=C(N)c1ccc(-c2ccc(-c3ccc4ccccc4c3)s2)s1`, the growth with SK-MEL-2 melanoma was 101%; in the assay on EKVX NSCLC, 51.8%; in the assay with SN12C renal it was -62.2% (active); in the assay with UO-31 renal it was 55.6%; with TK-10 renal, 19%; with ACHN renal it was 25.7%. Also, the growth with CAKI-1 renal is 59.2%; with A498 renal it was 66.6%; with CCRF-CEM leukemia, -27.8% (active); in the assay on MOLT-4 leukemia, -46.7% (active); in the assay on SR leukemia, -37.2% (active); in the assay on RPMI-8226 leukemia, -18.3% (active). The growth with OVCAR-8 ovarian was 3.43% (active); with OVCAR-5 ovarian, -0.924% (active); with OVCAR-4 ovarian, -21.3% (active); in the assay with SK-OV-3 ovarian, 95.7%; in the assay on IGROV1 ovarian it was 5.62% (active); in the assay with OVCAR-3 ovarian it was -76.1% (active). Also, the growth with HS 578T breast is 91.6%; in the assay with NCI/ADR-RES ovarian, -42% (active).
